PubChem BioAssay (EPA / NIEHS)
Results filed as inconclusive are left out. Calls of active or inactive are those of the source. The calls were made as follows: active = hit-call score of the fitted dose curve at least 0.9, where 1 is the maximum; inconclusive = response in the unintended direction; inactive = score below 0.9.

Experiments:
[1] = TOX21_p53_BLA_p2_viability: Viability Assessment in the Tox21 HCT-116 p53 Agonism Beta-lactamase Assay, Phase 2 (AID 2283591);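 also: actives lower the ATP signal meaning cytotoxicity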
How it was run: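 HCT116 p53-bla cells, 4000/well, dosed after 5 h plating (217-fold dilution of DMSO stocks) and incubated 16 h at 37C. Viability taken as cellular ATP by CellTiter-Glo luminescence after 30 min RT; signal loss marks cytotoxicity.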

[2] = target: Cellular tumor antigen p53 (Homo sapiens) (UniProt P04637); assay: TOX21_p53_BLA_p2_ratio: Tox21 HCT-116 p53 Agonism Beta-lactamase Assay, Ratio, Phase 2 (AID 2283592)
How it was run: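 An inducible beta-lactamase reporter in HCT116 cells signals p53 pathway activation. After 16 h chemical exposure at 37C, cells load CCF4-AM substrate for 2 h at room temperature; activity is the cleaved/uncleaved emission ratio relative to DMSO.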

[3] = TOX21_p53_BLA_p3_viability: Viability Assessment in the Tox21 HCT-116 p53 Agonism Beta-lactamase Assay, Phase 3 (AID 2283593);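 also: cells exposed to compound for 16 h before reading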
How it was run: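 HCT116 cells, 4000/well, dosed 5 h after plating by pin transfer (217-fold dilution from DMSO stock) and incubated 16 h at 37C, 5% CO2. Viability read as ATP luminescence with CellTiter-Glo after 30 min at room temperature.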

[4] = target: Cellular tumor antigen p53 (Homo sapiens) (UniProt P04637); assay: TOX21_p53_BLA_p3_ratio: Tox21 HCT-116 p53 Agonism Beta-lactamase Assay, Ratio, Phase 3 (AID 2283596)
How it was run: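 HCT116 p53-bla cells (4000/well) given compound in DMSO (217-fold dilution) after 5 h, incubated 16 h at 37C. CCF4-AM substrate 2 h at room temperature; 460/530 nm emission ratio, gain fitted against DMSO.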

[5] = TOX21_p53_BLA_p4_viability: Viability Assessment in the Tox21 HCT-116 p53 Agonism Beta-lactamase Assay, Phase 4 (AID 2283597);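 also: hits lower the luminescence signal meaning cytotoxicity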
How it was run: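 Compound exposure of HCT116 cells lasts 16 h at 37C, 5% CO2, with DMSO stocks diluted 217-fold. Cellular ATP is then quantified by CellTiter-Glo luminescence after 30 min at room temperature.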

[6] = target: Cellular tumor antigen p53 (Homo sapiens) (UniProt P04637); assay: TOX21_p53_BLA_p5_ratio: Tox21 HCT-116 p53 Agonism Beta-lactamase Assay, Ratio, Phase 5 (AID 2283599)
How it was run: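 HCT-116 p53-bla cells (4000/well) plated 5 h, dosed with compound (217-fold DMSO dilution) for 16 h at 37 C; CCF4-AM substrate 2 h at room temperature. Activity is the 460/530 nm emission ratio (405 nm excitation), fitted in gain-of-signal direction versus DMSO.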

[7] = target: Cellular tumor antigen p53 (Homo sapiens) (UniProt P04637); assay: TOX21_p53_BLA_p4_ratio: Tox21 HCT-116 p53 Agonism Beta-lactamase Assay, Ratio, Phase 4 (AID 2283601)
How it was run: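 HCT-116 p53 beta-lactamase reporter cells (4000/well) preincubated 5 h, then compound (217-fold dilution of DMSO stock) for 16 h at 37C. CCF4-AM substrate added 2 h at room temperature; 460/530 nm emission ratio fitted upward versus DMSO.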

[8] = target: Thyroid hormone receptor alpha (Rattus norvegicus) + Thyroid hormone receptor beta (Rattus norvegicus) (UniProt P18113+P63059); assay: TOX21_TR_LUC_GH3_Antagonist_Followup: Tox21 GH3 Thyroid Hormone Receptor Antagonism Luciferase Follow-Up Assay (AID 2283942)
How it was run: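 Antagonist mode: GH3 cells seeded 1,500/well, compounds at 15 concentrations (92 uM to 5nM final) plus T3 at 1.0 nM final, 24 h at 37C. Luciferase read with ONE-Glo after 30 min at room temperature.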

[9] = TOX21_TRB_BLA_Antagonist_Followup_viability: Viability Assessment in the Tox21 Thyroid Hormone Receptor beta Antagonism Beta-lactamase (BLA) Follow-Up Assay (AID 2283961)
How it was run: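 Cytotoxicity is measured in parallel with the antagonist-mode TRβ beta-lactamase screen, using ATP-coupled luciferase luminescence. Engineered HEK293T cells are treated for 18 h with 11-point compound series in triplicate.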

THRB (gene 7068) = THRB (gene 7068) (UniProt P10828); assay: TOX21_TRB_COA_Antagonist_Followup_ratio: Tox21 Thyroid Hormone Receptor beta Antagonism through Coactivator Recruitment Follow-Up Assay, Ratio (AID 2283967)
How it was run: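 Cell-free TR-FRET: GST-TRb LBD (5.0 nM) with fluorescein-SRC-2 peptide (200 nM) and Tb anti-GST antibody (2 nM), 0.10% BSA. 520:495 nm emission ratio normalized to DMSO (0%) and T3 (100%).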

[10] = target: Retinoic acid receptor RXR-alpha (Homo sapiens) (UniProt P19793); assay: TOX21_TR_RXR_BLA_Antagonist_Followup_ratio: Tox21 Thyroid Hormone Receptor beta Retinoid X Receptor alpha (RXRa) Antagonism Beta-lactamase (BLA) Follow-Up Assay, Ratio (AID 2283972)
How it was run: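 Antagonist mode used GAL4 UAS-driven beta-lactamase in HEK293T cells expressing RXRa, treated for 16 h with compound concentration series. Activity was taken from the blue/green (460:530 nm) ratio of cleaved to uncleaved substrate.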

[11] = TOX21_TR_RXR_BLA_Antagonist_Followup_viability: Viability Assessment in the Tox21 Thyroid Hormone Receptor beta Retinoid X Receptor alpha (RXRa) Antagonism Beta-lactamase (BLA) Follow-Up Assay (AID 2283979)
How it was run: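 RXRa-bla HEK293T cells (2,500/well, phenol red-free DMEM, 2% charcoal-stripped FBS) were attached 5 h, then exposed to compounds at 11 concentrations in triplicate for 16 h at 37C. Viability measured by CellTiter-Glo ATP luminescence, bidirectional fitting versus DMSO.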

Chain of Cellular tumor antigen p53 (Homo sapiens) (P04637 whole entry, looked up): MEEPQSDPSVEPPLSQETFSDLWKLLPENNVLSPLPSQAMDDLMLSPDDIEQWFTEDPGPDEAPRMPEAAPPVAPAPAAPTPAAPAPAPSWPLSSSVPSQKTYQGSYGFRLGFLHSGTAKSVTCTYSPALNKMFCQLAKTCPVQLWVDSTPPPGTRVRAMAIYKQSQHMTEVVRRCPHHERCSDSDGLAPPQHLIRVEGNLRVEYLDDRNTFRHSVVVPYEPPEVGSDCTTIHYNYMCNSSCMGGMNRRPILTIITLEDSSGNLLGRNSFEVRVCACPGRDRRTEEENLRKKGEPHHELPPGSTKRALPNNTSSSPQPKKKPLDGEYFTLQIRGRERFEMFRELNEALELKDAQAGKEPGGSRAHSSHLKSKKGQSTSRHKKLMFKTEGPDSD
Chain of Retinoic acid receptor RXR-alpha (Homo sapiens) (P19793 whole entry, looked up, the tested form may be a part): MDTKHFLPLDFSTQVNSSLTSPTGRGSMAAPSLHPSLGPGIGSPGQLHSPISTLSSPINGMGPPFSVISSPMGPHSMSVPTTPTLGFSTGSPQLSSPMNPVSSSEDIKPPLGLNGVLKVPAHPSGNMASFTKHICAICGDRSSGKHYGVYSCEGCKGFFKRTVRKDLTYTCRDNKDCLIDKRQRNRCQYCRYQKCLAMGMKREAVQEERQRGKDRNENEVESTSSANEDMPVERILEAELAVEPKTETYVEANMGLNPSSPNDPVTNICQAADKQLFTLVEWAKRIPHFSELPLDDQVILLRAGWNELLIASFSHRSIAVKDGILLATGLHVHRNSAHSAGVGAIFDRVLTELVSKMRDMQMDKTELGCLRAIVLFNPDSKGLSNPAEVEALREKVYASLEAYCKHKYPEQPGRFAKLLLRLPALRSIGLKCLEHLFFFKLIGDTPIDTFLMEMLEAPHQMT
Chain of THRB (gene 7068) (P10828 whole entry, looked up, the tested form may be a part): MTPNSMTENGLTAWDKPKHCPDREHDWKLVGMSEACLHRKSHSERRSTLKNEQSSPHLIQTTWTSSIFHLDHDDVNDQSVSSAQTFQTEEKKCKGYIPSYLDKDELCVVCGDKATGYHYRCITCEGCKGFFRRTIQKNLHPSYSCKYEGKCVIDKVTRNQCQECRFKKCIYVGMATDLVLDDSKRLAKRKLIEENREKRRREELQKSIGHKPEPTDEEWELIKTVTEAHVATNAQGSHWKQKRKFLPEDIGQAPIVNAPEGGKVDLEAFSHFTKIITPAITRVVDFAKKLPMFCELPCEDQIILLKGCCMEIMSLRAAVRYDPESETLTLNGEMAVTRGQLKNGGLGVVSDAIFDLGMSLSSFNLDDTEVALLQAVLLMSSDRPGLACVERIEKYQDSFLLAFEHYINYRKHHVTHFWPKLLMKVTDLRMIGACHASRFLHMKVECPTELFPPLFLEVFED

Row | Structure (SMILES) | outcome [1] | AC50 [2] | outcome [3] | outcome [4] | outcome [5] | outcome [6] | outcome [7] | outcome [2] | AC50 [3] | outcome [8] | outcome [9] | outcome (THRB (gene 7068)) | outcome [10] | outcome [11]
1 | O=C(OCC1CO1)C1CCCCC1C(=O)OCC1CO1 (centres undefined) | inactive | 61 µM (active) | inactive | inactive | inactive | inactive | inactive |  |  |  |  |  |  | 
2 | CN(C)C(=O)Oc1cccc([N+](C)(C)C)c1 | inactive |  | inactive | inactive | inactive | inactive | inactive | inactive |  |  |  |  |  | 
3 | CCCN(CCC)C(=O)C(CCC(=O)OCCCN1CCN(CCOC(=O)Cc2c(C)n(C(=O)c3ccc(Cl)cc3)c3ccc(OC)cc23)CC1)NC(=O)c1ccccc1 (centres undefined) | inactive |  | inactive | inactive | inactive | inactive | inactive | inactive |  |  |  |  |  | 
4 | CCc1cccc(N(C)C(N)=Nc2cccc3ccccc23)c1 | inactive |  | inactive | inactive | inactive | inactive | inactive | inactive |  |  |  |  |  | 
5 | Nc1nc2[nH]cc(CCc3ccc(C(=O)N[C@@H](CCC(=O)O)C(=O)O)cc3)c2c(=O)[nH]1 | inactive |  | inactive | inactive | inactive | inactive | inactive | inactive |  |  |  |  |  | 
6 | CC(=O)Nc1ccc(C)cc1 | inactive |  | inactive | inactive | inactive | inactive | inactive | inactive |  |  |  |  |  | 
7 | CCCCCCCCCCCCCC(=O)OCC(COP(=O)([O-])OCC[N+](C)(C)C)OC(=O)CCCCCCCCCCCCC (centres undefined) | inactive |  |  | inactive | inactive | inactive | inactive | inactive | 42.8 µM (active) |  |  |  |  | 
8 | COc1cc(NC(C)CCCN)c2ncccc2c1 (centres undefined) | inactive |  | inactive | inactive | inactive | inactive | inactive | inactive |  |  |  |  |  | 
9 | COc1cc(C(=O)N2CCOCC2)cc(OC)c1OC | inactive |  | inactive | inactive | inactive | inactive | inactive | inactive |  |  |  |  |  | 
10 | C[N+]1(C)CCCC(OC(=O)C(O)(c2ccccc2)c2ccccc2)C1 (centres undefined) | inactive |  | inactive | inactive | inactive | inactive | inactive | inactive |  |  |  |  |  | 
11 | Brc1cc(Oc2cc(Br)c(Br)c(Br)c2Br)c(Br)c(Br)c1Br | inactive |  | inactive | inactive | inactive | inactive | inactive | inactive |  | inactive | inactive | inactive | inactive | inactive
12 | CC(=O)NCCCCCC(=O)O | inactive |  | inactive | inactive | inactive | inactive | inactive | inactive |  |  |  |  |  | 
